NR0B1 inh – DAX1 (NR0B1) inhibitors, primary screen, cell-based, HEK293, Gal4-DAX1, luciferase luminescence; Nuclear receptor subfamily 0 group B member 1 (Homo sapiens), P51843; AID 504766, 2011; HEK293 Gal4-DAX1 luciferase reporter; inhibition, % at 6.75 µM; 340,000 compounds, 0.99% hits;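 active means inhibition above the mean over all tested compounds plus 3 SD, cut at about 4.2% in these data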;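 further: 0% = DAX1-transfected cells with DMSO and 100% = empty-vector control cells with DMSO; inhibition shows as a rise in luminescence from relieved DAX1 repression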
Target sequence (P51843 207-470 limits assumed): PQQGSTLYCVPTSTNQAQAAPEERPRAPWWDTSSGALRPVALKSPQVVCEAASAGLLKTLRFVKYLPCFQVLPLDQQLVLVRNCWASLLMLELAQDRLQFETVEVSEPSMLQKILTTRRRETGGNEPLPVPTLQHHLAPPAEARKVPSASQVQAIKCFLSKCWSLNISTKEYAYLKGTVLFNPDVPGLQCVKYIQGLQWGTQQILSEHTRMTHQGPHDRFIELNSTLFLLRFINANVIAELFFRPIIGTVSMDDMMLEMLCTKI
HSF1 inh – HSF1 inhibitors in luciferase reporter cells, primary screen, cell-based, NIH3T3, luminescence. NIH3T3-HGL HSE-luciferase, MG132-induced, luminescence 8 h; stronger effect = lower value. activity change, negative = inhibition, % at 7.5 µM (by protocol). 300,000 compounds, 0.77% hits;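 active means more than half of replicate wells show activity change below -50%, luminescence cut by over half; inconclusive means some wells, but at most half, below -50%; inactive means no replicate well below -50%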;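 further: luciferase reports HSF-1 transcriptional activity via heat shock element; 0% = median of DMSO wells and -100% = zero luminescence signal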
AHR activator – AHR activators, primary screen, cell-based, luminescence, luciferase reporter, human | AID 2796, 2010 | 320,000 compounds, 2.5% hits | Aryl hydrocarbon receptor (Homo sapiens), P35869 | activation, % at 5 µM | AHR-responsive luciferase reporter cells; in the data active means activation above about 47%;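 further: 0% = vehicle wells and 100% = reference agonist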
FXN GAA850 act – FXN promoter activators, primary screen, cell-based, luciferase luminescence, HEK293 lucGAA850; HEK293 lucGAA850 FXN promoter luciferase reporter, 24 h; percent of 10 µM SAHA response; 360,000 compounds, 0.56% hits; activation, % at 6 µM; AID 540364, 2011;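 active means activation above the average of all compounds screened plus 3 SD, cutoff fixed separately per campaign, cut at about 7.5% in these data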;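 further: 0% = DMSO wells and 100% = 10 µM SAHA wells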
HSF-1 act – HSF-1 activators, primary screen, NIH3T3-HGL cells, MG132 stress, luminescence, single point; NIH3T3-HGL HSF-1 luciferase reporter, 8 h; 100% = twice DMSO control signal; activation, % at 9 µM; 300,000 compounds, 1.7% hits; AID 504408, 2011;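 active means mean replicate activation of at least 50% with a set share of replicates each reaching 50%; inconclusive means only one of those two conditions met; inactive means mean below 50% and too few replicates reaching it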;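 further: 0% = median of the neutral control wells and 100% = twice that signal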
* marks the source's active call; other numbers are inactive results; u = inconclusive; x = no result given. Compounds with a hit are over-represented: about 5.4% of the library has one in this group of screens.

SMILES	NR0B1 inh	HSF1 inh	AHR activator	FXN GAA850 act	HSF-1 act
CCN(CC)S(=O)(=O)c1ccc(C(=O)Nc2cc(C)on2)cc1	-0.3	-3.2	0.4	0.5	-7.2
COc1ccc(CCNc2oc(-c3ccc(C)cc3)nc2C#N)cc1OC	0.5	2.3	68.7*	2.3	-2.0
Cc1ccc2c(C(=O)CN3CCN(C(=O)c4ccco4)CC3)c(C)[nH]c2c1	x	9.1	53.3*	2.7	4.7
O=C1/C(=C/c2ccc(F)cc2)Oc2cc(OC(=O)N3CCOCC3)ccc21	0.4	18.1	0.0	-0.5	u
Cc1sc2ncnc(N3CCN(C(=O)c4ccco4)CC3)c2c1C	-0.9	2.3	54.8*	1.8	-10.5
O=c1cc(-c2ccccc2)nc2cc(-c3ccc(F)cc3)[nH]n12	2.0	-6.8	51.6*	-3.0	2.3
COc1ccc(-c2cc(=Nc3ccc(C(=O)O)cc3)c3cc(C)ccc3o2)cc1	1.4	20.2	-6.1	2.9	57.2*
COc1ccc(CCN2CC(C(=O)NCc3cc(C)on3)CCC2=O)cc1 (centres undefined)	0.0	30.4	x	-0.8	74.1*
Cc1ccc(CNc2nc3ccccc3s2)s1	-2.5	-2.8	67.6*	-2.0	17.4
O=C1c2ccccc2C(=O)N1CCCOc1ccccc1	0.3	13.5	66.2*	3.8	24.6
Brc1ccc(Nc2nc(-c3cccnc3)cs2)cc1	3.2	-3.5	40.8	6.5	4.2
Cc1cccc(NC(=S)NC(=O)c2cccs2)n1	1.4	17.5	24.1	3.3	27.9
O=C(CCN1CCCCO1)N1CCCC(Nc2ccc(F)cc2)C1 (centres undefined)	1.0	-5.0	-4.2	0.9	-5.4
Cc1nc2ccccc2c2oc(C(=O)NCc3ccccn3)cc12	0.5	20.7	17.6	-1.2	52.2*
COCCNC(=O)C(c1c[nH]c2ccccc12)N(C(=O)c1snc(C(N)=O)c1N)c1cccc(OC)c1 (centres undefined)	-0.7	0.6	10.6	-1.0	8.7
C=Cc1ccc(Cn2c(=O)n(CCCOC)c(=O)c3sccc32)cc1	-1.2	7.3	1.3	1.2	5.2
Cc1ccc(C(=O)NCCN2CCN(C(=O)c3ccc(C)c(C)c3)CC2)cc1C	1.4	-7.7	x	-0.1	-9.0
COc1ccc2[nH]c(C)c(CCNc3ccc(C(F)(F)F)cc3[N+](=O)[O-])c2c1	-0.7	15.5	37.0	4.7	60.9*
Oc1ccc(C2C(c3ccccc3)=NN=C(c3ccc(Cl)cc3)N2O)c(O)c1 (centres undefined)	0.2	19.9	47.7*	-0.5	21.0
CCOc1ccc(N(Cc2nnc3n2CCCCC3)C(=O)Nc2cccc(C)c2)cc1	6.6*	x	-0.4	0.6	x
Cc1ccc2c(CN(C)Cc3cccc(F)c3)cc(=O)oc2c1C	-0.4	18.3	7.7	1.1	30.0
CCOc1ccccc1NC(=O)Nc1ccc(Br)cn1	-0.2	-7.1	15.6	0.4	9.9
CN(C)S(=O)(=O)Oc1ccsc1C(=O)Nc1ccc(Br)cc1	-1.2	5.7	10.9	0.1	18.4
O=C(Nc1ccccc1N1CCOCC1)c1ccc(Cl)nc1	0.2	2.0	60.2*	1.7	6.5
O=C(OCC1CC(c2ccccc2)=NO1)c1ccc(Br)cc1 (centres undefined)	0.5	-5.6	-2.9	1.3	15.5
SMILES	NR0B1 inh	HSF1 inh	AHR activator	FXN GAA850 act	HSF-1 act
CC(=O)Nc1cccc(NC(=O)Cc2cccs2)c1	0.1	1.3	1.5	0.4	2.7
CCO[C@@H]1OC(C(=O)N2CCN(C)CC2)=C[C@H](c2ccc(C(F)(F)F)cc2)[C@H]1CCCO	0.7	2.0	-3.1	0.6	-5.8
CN(C(=O)c1ccco1)c1nc2c(s1)CCCC2	0.6	27.1	-1.0	1.9	62.5*
CN(Cc1ccccc1)C(=O)c1cc2cc(F)ccc2[nH]1	1.3	5.1	62.4*	0.5	14.6
Cc1ccc(C(=O)/C=C/N(C)C)cn1	6.8*	-4.0	-1.0	4.8	6.7
CCOc1cccc(/C=N/NC(=S)Nc2ccccc2[N+](=O)[O-])c1O	-2.7	-79.0*	6.0	-14.1	-81.6
Clc1ccc(OCc2cnc(Cl)s2)cc1	0.7	13.7	-2.8	1.3	5.3
Oc1ccc(Nc2nc(-c3cccnc3)cs2)cc1	-0.3	33.0	73.7*	9.0*	34.9
COC(=O)Nc1ccccc1C(=O)N1CCC(O)(c2ccc(Cl)cc2)CC1	-0.3	-4.2	5.0	-0.1	0.8
Cc1ccc2cccc(NC(=O)C(F)(F)F)c2n1	-1.3	142.5	6.6	-1.0	214.8*
O=C(Nc1cccc(-c2csc(Nc3ccccc3)n2)c1)c1ccccc1	-1.7	12.7	71.1*	-1.0	22.6
Cc1ccc(NC(=O)c2cc(S(=O)(=O)N3CCCCC3)c[nH]2)cc1C	-0.7	-5.6	17.2	-3.1	-4.5
COc1ccc(/C(C)=N/Nc2nc(C)c(C(C)=O)s2)cc1	0.4	-3.5	2.8	2.8	0.8
CN(c1ccccc1)S(=O)(=O)c1cccc(NS(=O)(=O)c2cccc(C(=O)O)c2)c1	0.6	x	-1.1	0.1	x
CNC(=S)NNC(=O)c1sc(-c2cc(C)on2)nc1C	x	3.1	73.9*	-0.1	45.0
Cc1cc(C(=O)N/N=C/c2c[nH]c3ccccc23)c(C)o1	0.5	-0.1	56.2*	5.0	1.7
CCOC(=O)c1c(C)n(C)c2ccc(OCC(O)CN3CCN(C)CC3)cc12 (centres undefined)	0.6	1.0	3.9	1.1	1.0
Cc1coc(NC(=O)CSc2nc(-c3ccc(Cl)cc3)cc(C(F)(F)F)c2C#N)n1	0.5	-69.3*	41.3	2.1	-75.6
C=CCn1cccc(C(=O)Nc2ccc(C)cc2)c1=O	0.1	19.3	55.2*	2.2	56.2*
CN(CC(=O)Nc1ccc(F)cc1)C(=O)CSc1ncccn1	-1.1	-8.1	-2.9	0.3	-6.6
CCCCOc1ccc(-c2cn3ccccc3n2)cc1[N+](=O)[O-]	-1.3	37.1	-4.6	2.2	63.5*
COc1ccc(Cl)cc1C(=O)NNC1CC(=O)N(Cc2ccc(Cl)cc2)C1=O (centres undefined)	-0.1	2.8	11.3	2.7	23.8
N#C/C(=C/c1ccccc1[N+](=O)[O-])c1nnc2n1CCCCC2	1.2	-7.9	-0.7	3.2	-8.5
Cc1ccc(NC(=O)N2CCCC2C(=O)NCC2CCCCC2)cc1 (centres undefined)	1.0	-89.3*	-0.1	1.4	-91.7
CN(C)S(=O)(=O)c1ccc(/C(O)=C2/C(=O)C(=O)N(Cc3cccnc3)C2c2cccs2)cc1 (centres undefined)	-1.3	-4.4	2.4	0.1	2.0
